Results published in PubChem BioAssay.
Activity calls are given as the source filed them. Unless noted, how the calls were made is not given here.

Tests used:
[1] = A549 cell viability effects, profiling panel, calcein-AM fluorescence, 48 h, basal (AID 1162); settings: higher = more signal; further: test concentration not given here
[2] = adipocyte viability effects, profiling panel, cell-based, 3T3-L1 adipocytes, calcein-AM fluorescence, 48 h, basal (AID 1163); settings: 3T3-L1 adipocytes viability, higher = more signal; further: test concentration not given here
[3] = HepG2 cell viability effects, profiling panel, calcein-AM fluorescence, 48 h, basal (AID 1164); settings: higher = more signal; further: test concentration not given here
[4] = MM1S cell viability effects, profiling panel, calcein-AM fluorescence, 48 h, basal (AID 1165); settings: higher = more signal;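 further: viability of MM1S multiple myeloma cells under basal unstimulated conditions; test concentration not given here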
[5] = basal RPMI8226 viability, no added stimulus, profiling panel, cell-based, calcein-AM fluorescence, 48 h, PK04 Diversity Set (AID 1166); settings: RPMI8226 myeloma viability, higher = more signal;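 further: cells grown under basal conditions without added stimulus; test concentration not given here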
[6] = basal HepG2 mitochondrial membrane potential changes, profiling panel, cell-based, JC-1 fluorescence, 24 h, 100 nL compound (AID 1167); settings: higher = more signal; further: test concentration not given here
[7] = basal 3T3-L1 adipocyte mitochondrial potential changes, profiling panel, cell-based, JC-1 fluorescence, 3T3-L1 adipocytes, 24 h, 100 nL compound (AID 1168); settings: JC-1 mitochondrial fluorescence, higher = more signal, called active from +8 up or from −8 down; further: test concentration not given here
[8] = basal RPMI8226 mitochondrial membrane potential changes, profiling panel, cell-based, JC-1 fluorescence, 24 h, 100 nL compound (AID 1169); settings: RPMI8226 myeloma, JC-1 mitochondrial potential fluorescence, higher = more signal; further: test concentration not given here
[9] = basal MM1S mitochondrial membrane potential changes, profiling panel, cell-based, JC-1 fluorescence, 24 h, 100 nL compound (AID 1170); settings: higher = more signal; further: test concentration not given here
[10] = A549 lung cancer cell viability effects, profiling panel, resazurin fluorescence, 24 h, PK04 Diversity Set (AID 1171); settings: higher = more signal, called active from +8 up or from −8 down; further: test concentration not given here
[11] = HepG2 liver cancer cell viability effects, profiling panel, resazurin fluorescence, 24 h, PK04 Diversity Set (AID 1172); settings: higher = more signal; further: test concentration not given here
[12] = basal S. cerevisiae growth modulation, no modifier, primary screen, OD600, strain BY4716, 24 h, basal condition (AID 1173); settings: OD600, 24 h, higher = more signal, called active from +8 up or from −8 down
[13] = MM1S myeloma cell viability, profiling panel, resazurin fluorescence, basal, 24 h, PK04 Diversity Set (AID 1174); settings: higher = more signal, called active from +8 up or from −8 down;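 further: MM1S multiple myeloma cell line; test concentration not given here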
[14] = biological target: Dihydroorotate dehydrogenase (quinone), mitochondrial (Plasmodium falciparum (isolate 3D7)) (UniProt Q08210); assay: PfDHODH enzyme inhibitors, primary screen, biochemical, C-terminal His tag, absorbance 600 nm (AID 1175); settings: DCIP absorbance 600 nm, higher = more signal, called active from +8 up or from −8 down;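 further: recombinant parasite enzyme with a five histidine tag at its C terminus; test concentration not given here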
Dihydroorotate dehydrogenase (quinone), mitochondrial (Plasmodium falciparum (isolate 3D7)), sequence (Q08210 whole entry, looked up): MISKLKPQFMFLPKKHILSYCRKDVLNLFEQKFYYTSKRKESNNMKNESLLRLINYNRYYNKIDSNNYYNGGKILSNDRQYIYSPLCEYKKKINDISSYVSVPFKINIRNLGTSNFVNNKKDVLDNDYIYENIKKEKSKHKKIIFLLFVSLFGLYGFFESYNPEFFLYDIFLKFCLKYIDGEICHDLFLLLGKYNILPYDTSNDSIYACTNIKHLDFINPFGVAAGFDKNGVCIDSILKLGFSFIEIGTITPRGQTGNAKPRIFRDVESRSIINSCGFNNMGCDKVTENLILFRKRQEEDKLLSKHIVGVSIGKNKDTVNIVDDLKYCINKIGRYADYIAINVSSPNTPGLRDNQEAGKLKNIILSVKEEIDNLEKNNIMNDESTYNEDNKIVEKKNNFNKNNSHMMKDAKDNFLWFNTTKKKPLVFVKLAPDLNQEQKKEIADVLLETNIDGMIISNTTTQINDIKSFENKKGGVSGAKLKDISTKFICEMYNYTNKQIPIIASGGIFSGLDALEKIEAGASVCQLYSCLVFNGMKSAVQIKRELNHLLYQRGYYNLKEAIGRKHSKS

[15] = P. aeruginosa biofilm formation inhibitors, primary screen, strain PAO1, LB-PBS medium, absorbance 600 nm (AID 1176); further: test concentration not given here; settings: P. aeruginosa PAO1 growth/biofilm, A600, 12 h; higher = more signal
[16] = S. cerevisiae RM11-1a growth modifiers, primary screen, strain RM11-1a, OD600, basal, 24 h (AID 1177); settings: OD600, 24 h, higher = more signal, called active from +8 up or from −8 down;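 further: cultures grown under basal conditions with no added stressor; test concentration not given here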
[17] = E. coli acrAB mutant growth effects, primary screen, E. coli filamentation inducers, strain DRC39, OD650, 24 h (AID 1178); settings: higher = more signal, called active from +8 up or from −8 down;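 further: growth measured as culture turbidity by optical density at 650 nm; test concentration not given here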
[18] = E. coli acrAB mutant growth effects, primary screen, E. coli filamentation inducers, strain DRC39, OD650, 48 h (AID 1179);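 further: screen aims at cell division blockers that make cells filament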; settings: E. coli DRC39 delta-acrAB growth, higher = more signal, called active from +8 up or from −8 down
[19] = RPMI8226 myeloma cell viability, profiling panel, resazurin fluorescence, basal, 24 h, PK04 Diversity Set (AID 1180); settings: higher = more signal;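 further: RPMI8826 multiple myeloma cell line at 5000 cells per well; test concentration not given here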
[20] = biological target: E3 ubiquitin-protein ligase XIAP (Homo sapiens) (UniProt P98170); assay: XIAP binders, primary screen, biophysical, small-molecule microarray, fluorescence 635 nm (AID 1181); settings: small-molecule microarray binding, higher = more signal;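 further: score merges 667 nm emission and signal to noise over triplicate slides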
E3 ubiquitin-protein ligase XIAP (Homo sapiens), sequence (P98170 whole entry, looked up): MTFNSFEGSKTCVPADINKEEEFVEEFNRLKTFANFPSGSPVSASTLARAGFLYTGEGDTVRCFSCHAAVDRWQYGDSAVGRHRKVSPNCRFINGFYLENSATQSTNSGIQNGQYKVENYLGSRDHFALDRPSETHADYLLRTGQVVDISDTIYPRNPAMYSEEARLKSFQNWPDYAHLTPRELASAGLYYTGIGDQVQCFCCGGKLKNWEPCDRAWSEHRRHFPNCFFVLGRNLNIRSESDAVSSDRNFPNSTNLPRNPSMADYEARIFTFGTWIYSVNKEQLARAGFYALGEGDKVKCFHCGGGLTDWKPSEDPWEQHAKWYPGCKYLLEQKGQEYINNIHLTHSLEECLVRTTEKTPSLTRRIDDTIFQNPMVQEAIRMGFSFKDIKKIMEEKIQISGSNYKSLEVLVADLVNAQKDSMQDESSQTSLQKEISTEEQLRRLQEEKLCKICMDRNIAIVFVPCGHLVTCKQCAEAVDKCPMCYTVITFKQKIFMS

| SMILES | z-score [1] | z-score [2] | z-score [3] | z-score [4] | z-score [5] | z-score [6] | z-score [7] | z-score [8] | z-score [9] | z-score [10] | z-score [11] | z-score [12] | z-score [13] | composite z-score [14] | z-score [15] | z-score [16] | z-score [17] | z-score [18] | z-score [19] | composite z-score [20] |
| --- | --- | --- | --- | --- | --- | --- | --- | --- | --- | --- | --- | --- | --- | --- | --- | --- | --- | --- | --- | --- |
| COc1ccc([Si](C)(C)[C@@H]2[C@@H](CCn3cc([C@H](O)c4ccccc4)nn3)O[C@]3(C(=O)N(Cc4cccc(N5C(=O)c6cccc7cccc5c67)c4)c4ccccc43)[C@H]2C)cc1 | -0.381 | 0.0092 | 0.3 | -0.189 | -2.11 | 1.07 | -0.265 (inactive) | -0.681 | -0.193 | -1.26 (inactive) | -0.167 | 1.33 (inactive) | -2.01 (inactive) | 0.736 (inactive) | 0.106 (inactive) | 2.11 (inactive) | -0.494 (inactive) | -0.787 (inactive) | -1.19 | -0.217 |
| COCCOC(=O)N1C(=O)[C@@]2(c3cc(C#CCC(C(=O)OC)C(=O)OC)ccc31)[C@H](C(=O)NC[C@H](O)c1ccccc1)[C@H]1C(=O)O[C@H](c3ccccc3)[C@H](c3ccccc3)N1[C@@H]2c1ccc(OCCO)cc1 | -0.248 | 0.951 | 0.583 | 0.152 | -1.87 | -0.684 | 0.407 (inactive) | -0.854 | -0.724 | -0.873 (inactive) | -0.685 | 2.05 (inactive) | -0.0535 (inactive) | -0.429 (inactive) | 3.49 (inactive) | 3.11 (inactive) | 0.629 (inactive) | 0.453 (inactive) | -0.291 | 0.0806 |
| Cc1ccc(F)cc1S(=O)(=O)N[C@@H]1CCN(Cc2cccc3[nH]ccc23)C1 | 0.139 | -0.658 | -0.415 | -1.14 | -0.864 | 0.0617 | -0.65 (inactive) | 0.263 | -0.161 | -0.398 (inactive) | -0.921 | -2.03 (inactive) | -0.182 (inactive) | 0.31 (inactive) | 0.343 (inactive) | -0.367 (inactive) | -0.429 (inactive) | -1.32 (inactive) | -0.504 | -0.02 |
| CC(C)=CCCC(C)=CC(O)C1C=CC2C(=O)N(c3ccccc3)C(=O)C2N1Nc1ccccc1F (stereo not given) | 0.154 | 0.0094 | 0.443 | 0.381 | -0.93 | -0.143 | -0.507 (inactive) | -0.271 | -0.426 | 0.598 (inactive) | 0.856 | -1.18 (inactive) | 0.47 (inactive) | -0.323 (inactive) | 0.505 (inactive) | -0.54 (inactive) | 0.131 (inactive) | 0.739 (inactive) | 1.22 | -0.21 |
